# Experimental data from PubChem BioAssay (NCATS).
# Records with an inconclusive call do not appear. Where a call stands in place of a potency, no number is given. Activity calls are given as the source filed them. Unless noted, the call rests on the fitted dose curve.
# Tests used:
# [1] = qHTS for Inhibitors of the Functional Ribonucleoprotein Complex (vRNP) of Lymphocytic Choriomeningitis Arenaviruses (LCMV): Viability assay - alamar blue signal for LCMV Primary Screen (AID 1347085; calls by dose curve; tested in HEK293 reporter line; further: nearly all actives have a fitted effect of over 80% in size; further: potency means the concentration at half of the fitted maximal effect)
# [2] = biological target: Nucleoprotein (Lymphocytic choriomeningitis virus (strain Armstrong)) (UniProt P09992); assay: qHTS for Inhibitors of the Functional Ribonucleoprotein Complex (vRNP) of Lymphocytic Choriomeningitis Arenaviruses (LCMV): LCMV Primary Screen - GLuc reporter signal (AID 1347086); further: nearly all actives have a fitted effect of over 70% in size; further: potency means the concentration at half of the fitted maximal effect
# [3] = Primary qHTS for Huh7 cytotoxicity: counterscreen for inhibitors of MERS-S pseudotyped particle cell entry (AID 1479147); settings: outcome: dose series up to 57.1 µM unless noted
# [4] = Primary qHTS for inhibitors of MERS-S pseudo-typed particle cell entry (AID 1479149); further: nearly all actives have a fitted effect of over 60% in size
# [5] = Primary qHTS for Vero E6 cytotoxicity: counterscreen for inhibitors of SARS-S pseudo-typed particle cell entry (AID 1479150); settings: outcome: dose series up to 57.1 µM unless noted
# [6] = Primary qHTS to identify inhibitors of SARS-CoV-2 cell entry (AID 1645846); settings: activity change, negative = inhibition: at 57.1 µM (top of the series) unless noted; further: nearly all actives have a fitted effect of over 45% in size; further: potency means the concentration at half of the fitted maximal effect
# How it was run: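 Using luciferase-reporting pseudoviruses carrying Wuhan-Hu-1 spike, the screen tracks entry into stably ACE2-expressing cells over 48 hr. Activity is expressed relative to spike particles versus particles lacking any fusion protein.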
# [7] = VSVG counterscreen qHTS to identify inhibitors of SARS-CoV-2 cell entry (AID 1645847); further: potency means the concentration at half of the fitted maximal effect; nearly all actives have a fitted effect of over 65% in size
# How it was run: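 Entry of VSV-G pseudotyped particles into human ACE2-expressing HEK293 cells was measured by luciferase luminescence 48 h after infection, with compound added 1 h beforehand.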
# [8] = biological target: Alpha-galactosidase (Coffea arabica) (UniProt Q42656); assay: Counterscreen for Glucocerebrosidase Inhibitors: qHTS Assay for Coffee Bean alpha-Galactosidase at pH 5.9 (AID 998; active means well fitted curve in the direction sought with a large enough effect; an effect the other way counts as inactive or inconclusive)
# How it was run: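 Green coffee bean enzyme (2 nM final) was incubated with compounds (0.7 nM–77 uM) and 4-methylumbelliferyl alpha-D-galactopyranoside (80 uM) in citrate buffer pH 5.9, 20 min at room temperature. High-pH stop; fluorescence 365/440 nm; AC50 from Hill fits.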
# [9] = Inducers of the Endoplasmic Reticulum Stress Response (ERSR) in human glioma: Validation (AID 504836; active means well fitted curve in the direction sought with a large enough effect; an effect the other way counts as inactive or inconclusive)
# How it was run: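 Stably transfected U87-MG human glioma cells carrying a GRP78-based luminescent sensor were seeded at 1000 cells/well, pin-dosed with compounds and incubated 16 h. Luciferase reagent was then added, and end-point luminescence was read after 10 min at room temperature.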
# [10] = Primary qHTS for inhibitors of SARS-S pseudo-typed particle cell entry (AID 1479145); further: nearly all actives have a fitted effect of over 45% in size
# [11] = Cytotoxicity counterscreen for inhibitors of SARS-CoV-2 cell entry (AID 1645845); further: nearly all actives have a fitted effect of over 50% in size
# How it was run: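 Expi293F/hACE2 cells seeded overnight; cpd pin-transferred in DMSO, 1 h preincubation, + media, 48 h 37 C 5% CO2; ATPLite 1step luminescence; normalized to cells and no cells.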
# [12] = qHTS profiling of the MIPE4 collection as inhibitors of Plasmodium falciparum (3D7) proliferation (AID 743344; call rule not given here); settings: P. falciparum 3D7 in erythrocytes, SYBR Green DNA fluorescence, 72 h; at 28.5 µM (top of the series) unless noted
# How it was run: (§1)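 Erythrocytes infected with P. falciparum (0.3% parasitemia, 2.5% hematocrit) incubated with compounds 72 h at 37 C, 5% CO2. Lysis with saponin/Triton buffer containing SYBR Green I, overnight at room temperature in the dark; DNA fluorescence (485/535 nm) normalised to 0.29 uM artemisinin and DMSO.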
# [13] = qHTS profiling of the MIPE4 collection as inhibitors of Plasmodium falciparum (DD2) proliferation (AID 743345; call rule not given here); settings: P. falciparum Dd2 in erythrocytes, SYBR Green DNA, 72 h; at 28.5 µM (top of the series) unless noted
# How it was run: as §1
# [14] = qHTS profiling of the MIPE4 collection as inhibitors of Plasmodium falciparum (DD2) proliferation (Rep 2) (AID 743346; call rule not given here); settings: P. falciparum Dd2 in erythrocytes, SYBR Green DNA, 72 h; at 28.5 µM (top of the series) unless noted
# How it was run: as §1
# [15] = Confirmatory qHTS to identify inhibitors of SARS-CoV-2 cell entry (AID 1645844); further: potency means the concentration at half of the fitted maximal effect; nearly all actives have a fitted effect of over 45% in size
# How it was run: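 HEK293-ACE2 cells (Expi293F stably expressing human ACE2) were pretreated with compounds for 1 hr at 37C, then infected with MLV-based particles carrying Wuhan-Hu-1 spike (C-terminal 19-aa truncation). Luciferase luminescence read after 48 hr; normalized to spike PP (100%) and bald PP (0%).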
# [16] = biological target: Peroxisome proliferator-activated receptor delta (Homo sapiens) (UniProt Q03181); assay: qHTS assay for small molecule agonists of peroxisome proliferator-activated receptor delta signaling (AID 588534)
# How it was run: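 Reporter cells were plated and held 5 hrs at 37 C before compounds were added. After 18 hrs at 37 C, CCF4 dye was loaded for 2 hrs at RT and fluorescence measured.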
# Sequence of Nucleoprotein (Lymphocytic choriomeningitis virus (strain Armstrong)) (P09992 whole entry, looked up): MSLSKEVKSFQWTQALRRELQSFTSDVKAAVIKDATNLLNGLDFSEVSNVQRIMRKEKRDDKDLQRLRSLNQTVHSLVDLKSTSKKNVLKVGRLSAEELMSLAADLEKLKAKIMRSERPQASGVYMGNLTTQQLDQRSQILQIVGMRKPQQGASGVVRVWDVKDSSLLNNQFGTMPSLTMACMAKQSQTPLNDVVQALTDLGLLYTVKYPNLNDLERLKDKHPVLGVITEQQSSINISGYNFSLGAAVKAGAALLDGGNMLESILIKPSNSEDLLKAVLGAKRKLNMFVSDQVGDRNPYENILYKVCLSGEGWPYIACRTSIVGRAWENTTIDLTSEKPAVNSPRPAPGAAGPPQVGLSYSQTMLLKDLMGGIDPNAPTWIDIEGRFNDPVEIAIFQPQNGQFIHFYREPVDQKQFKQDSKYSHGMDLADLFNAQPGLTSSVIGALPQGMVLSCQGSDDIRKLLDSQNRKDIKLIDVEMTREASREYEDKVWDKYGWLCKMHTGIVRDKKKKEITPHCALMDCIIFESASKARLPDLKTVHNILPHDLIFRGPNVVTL
# Sequence of Peroxisome proliferator-activated receptor delta (Homo sapiens) (Q03181 whole entry, looked up): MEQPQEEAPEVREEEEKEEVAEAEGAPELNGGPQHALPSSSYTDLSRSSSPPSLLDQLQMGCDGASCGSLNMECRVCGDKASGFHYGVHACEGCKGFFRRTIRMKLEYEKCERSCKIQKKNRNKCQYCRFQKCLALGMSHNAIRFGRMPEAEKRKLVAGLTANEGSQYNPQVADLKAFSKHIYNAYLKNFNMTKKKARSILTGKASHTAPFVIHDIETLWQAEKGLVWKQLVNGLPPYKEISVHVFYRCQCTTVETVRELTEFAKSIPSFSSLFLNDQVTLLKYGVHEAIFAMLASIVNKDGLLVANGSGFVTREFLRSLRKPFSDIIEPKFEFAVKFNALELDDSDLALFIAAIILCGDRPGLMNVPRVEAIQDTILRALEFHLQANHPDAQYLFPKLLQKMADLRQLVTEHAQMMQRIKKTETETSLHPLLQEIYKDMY
# Sequence of Alpha-galactosidase (Coffea arabica) (Q42656 whole entry, looked up): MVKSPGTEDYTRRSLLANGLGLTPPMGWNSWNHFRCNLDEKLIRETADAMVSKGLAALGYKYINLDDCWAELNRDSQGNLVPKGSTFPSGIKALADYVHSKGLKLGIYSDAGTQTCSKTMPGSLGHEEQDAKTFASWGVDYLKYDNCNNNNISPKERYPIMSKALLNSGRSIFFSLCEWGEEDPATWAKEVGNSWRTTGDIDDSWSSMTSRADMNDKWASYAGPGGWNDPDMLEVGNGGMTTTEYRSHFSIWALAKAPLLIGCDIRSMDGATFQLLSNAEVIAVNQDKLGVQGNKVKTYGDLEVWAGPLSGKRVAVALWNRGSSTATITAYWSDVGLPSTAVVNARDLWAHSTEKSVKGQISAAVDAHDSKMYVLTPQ
structure (smiles),measurement,setting,value
C[C@@]12C=Cc3occc3[C@H]1CC[C@@]13C[C@@H](CC[C@H]12)[C@@](O)(CO)C3,Potency,[1],inactive
same,Potency,[2],inactive
Nc1ccc(N=Nc2ccc(-c3ccc(N=Nc4c(S(=O)(=O)O)cc5cc(S(=O)(=O)O)c(N=Nc6ccccc6)c(O)c5c4N)cc3)cc2)c(N)c1,Potency,[2],inactive
CO[C@@H]1[C@@H](OC2OC(C)C(OC3CC(C)(O)C(OC(=O)CC(C)C)C(C)O3)C(N(C)C)C2O)[C@@H](CC=O)C[C@@H](C)C(=O)/C=C\C2O[C@H]2C[C@@H](C)OC(=O)C[C@H]1OC(C)=O (some centres not stated),Potency,[1],inactive
same,Potency,[2],inactive
same,outcome,[3],inactive
same,Potency,[4],inactive
same,outcome,[5],inactive
same,Potency,[6],28.2 µM (active)
same,Potency,[7],17.1 µM (active)
CCC1(O)C(=O)OCc2c1cc1n(c2=O)Cc2cc3cc(O)ccc3nc2-1 (configuration not stated),Potency,[1],0.1 µM (active)
Cc1ccc(O)c(N=Nc2ccccc2)n1,outcome,[8],inactive
same,outcome,[9],inactive
same,Potency,[1],inactive
same,Potency,[2],inactive
CCN(CC)CCOc1ccc(C(=C(Cl)c2ccccc2)c2ccccc2)cc1,Potency,[2],inactive
CC(=O)OC[C@@H]1O[C@@H](n2ccc(=O)[nH]c2=O)[C@H](OC(C)=O)[C@H]1OC(C)=O,Potency,[1],4.85 µM (active)
same,Potency,[2],7.69 µM (active)
same,Potency,[10],inactive
same,outcome,[3],inactive
same,Potency,[4],inactive
same,outcome,[5],inactive
same,Potency,[11],inactive
same,"activity change, negative = inhibition",[6],-39.7%
C=CC(=O)N1CCC[C@@H](n2nc(-c3ccc(Oc4ccccc4)cc3)c3c(N)ncnc32)C1,Potency,[1],21.7 µM (active)
same,Potency,[11],inactive
same,Potency,[6],inactive
CC(=O)O[C@H]1[C@H]2O[C@]23[C@@H]2CC[C@]4(O)C[C@@H](O)CC[C@]4(C)C2CC[C@]3(C)[C@H]1c1ccc(=O)oc1 (some centres not stated),Potency,[2],0.316 µM (active)
COc1ccc2cc1Oc1ccc(cc1)C[C@H]1c3cc(c(OC)cc3CCN1C)Oc1c(OC)c(OC)cc3c1[C@H](C2)N(C)CC3,"parasite growth, % of DMSO control",[12],31.2%
same,"parasite growth remaining, % of DMSO control (lower = more inhibition)",[13],72.6%
same,"parasite growth, % of control (lower = inhibition)",[14],50.7%
same,Potency,[1],inactive
O=C(CC(O)CCc1ccccc1)c1ccc(O)cc1 (configuration not stated),Potency,[2],inactive
COc1c(O)c(=O)n2c3ccccc3c3ccnc1c32,Potency,[2],inactive
O=C1NC(=O)/C(=C/c2ccc3nccnc3c2)S1,outcome,[9],inactive
same,Potency,[1],inactive
same,Potency,[6],inactive
CC(C)(C)c1nc2c3cc[nH]c(=O)c3c3cc(F)ccc3c2[nH]1,Potency,[1],inactive
same,Potency,[2],inactive
same,Potency,[15],1.71 µM (active)
same,Potency,[11],inactive
CCOc1cc2c(c(F)c1OCC)C(=N)N(CC(=O)c1cc(N3CCOCC3)c(OC)c(C(C)(C)C)c1)C2,Potency,[1],24.3 µM (active)
same,Potency,[2],9.68 µM (active)
same,Potency,[6],35.5 µM (active)
Cc1cccc(O)c1C,Potency,[16],inactive
same,Potency,[1],inactive
same,Potency,[2],inactive
